Assay results published in PubChem BioAssay (Tox21).
Results filed as inconclusive are left out. Values without a mark were called inactive. Calls of active or inactive are those of the source. Calls follow the shape of the dose curve; as a rule, active = well fitted cell-killing curve with a large enough effect in the repeat runs; inconclusive = weak or mixed curves, or effect the other way; inactive = flat fitted curve, though single readings scatter.

Experiment: cAMP Responsive Elements (CRE) small molecule antagonists, cell-based qHTS assay: qHTS cell viability counter screen (AID 2060913); also: nearly all actives have a fitted effect of over 40% in size
Conditions: CRE-bla HEK293T viability, CellTiter-Glo luminescence, 5 h; series mostly up to 92.4 µM; viability change, negative = cytotoxic: at the top concentration
Summary of the method: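 CRE-bla HEK293T cells (2,000/well, 18 h) given compound plus NKH477 0.25 uM final for 3 h at 37C; viability counter-screen by CellTiter-Glo luminescence in same wells after 30 min.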
% is scaled to controls: 0 for no effect and ±100 for the full control effect.

Row | SMILES | viability change, negative = cytotoxic | Potency
1 | CC(=O)C(Cl)Cl | -0.727% | 
2 | CC(C)Oc1cccc(NC(=O)c2ccccc2C(F)(F)F)c1 | 0.493% | 
3 | ClC1(Cl)C2(Cl)C3(Cl)C4(Cl)C(Cl)(Cl)C5(Cl)C3(Cl)C1(Cl)C5(Cl)C24Cl (centres undefined) | 8.62% | 
4 | CCOS(C)(=O)=O | 0.252% | 
5 | CC(C)Br | -7.96% | 
6 | CC(Cl)C(C)Cl (centres undefined) | 7.8% | 
7 | Oc1ccc2c3c1O[C@H]1[C@@H](O)C=C[C@H]4[C@@H](C2)NCC[C@@]341 | -2.4% | 
8 | Oc1cccc2cccnc12 |  | inactive
9 | CSc1ccc(C(=O)C(C)(C)N2CCOCC2)cc1 | -11.8% | 
10 | CN1CC[C@]23c4c5ccc(O)c4O[C@H]2[C@@H](O)CC[C@H]3[C@H]1C5 | -1.04% | 
11 | C=CC(=O)OC(C)(C)C | -3% | 
12 | CNC(=O)Oc1ccccc1C1OCCO1 | -6.27% | 
13 | COC(=O)c1ccc(CBr)cc1 | 11.7% | 
14 | CC(=O)[C@H]1CC[C@H]2[C@@H]3CC[C@H]4C[C@H](O)CC[C@]4(C)[C@H]3C(=O)C[C@]12C | 2.47% [at 42.5 µM] | 
15 | CCNc1nc(Cl)nc(NC(C)(C)C)n1 | 7.42% | 
16 | c1ccc(N=Nc2ccccc2)cc1 |  | inactive
17 | Brc1ccc(Oc2ccc(Br)cc2Br)c(Br)c1 | -14.9% | 
18 | BrCCc1ccccc1 | -0.931% | 
19 | CC(C)CC(N(C)C)C1(c2ccc(Cl)cc2)CCC1 (centres undefined) | 13.7% [at 42.5 µM] | 
20 | CC(=O)OC1(c2ccccc2)CCN(CCc2ccccc2)CC1 | -11.4% | 
21 | CC(C)(C)c1ccc(OP(=O)(Oc2ccccc2)Oc2ccccc2)cc1 | -20.3% | 
22 | CNC(=O)O/N=C(\C)C(C)S(C)(=O)=O (centres undefined) | -13.7% [at 872 µM] | 
23 | COP(=S)(OC)SCN1C(=O)c2ccccc2C1=O |  | inactive
24 | CC1(C)CC/C(=C/c2ccc(Cl)cc2)C1(O)Cn1cncn1 (centres undefined) | 0.26% | 
